Here are results for 16 compounds from PubChem BioAssay.

The subject of assay [1] is Human papillomavirus type 1a protein E7 (residues 44-93). As to the kind of experiment: small molecules binding HPV E7 44-93 – biochemical, small-molecule microarray, residues 44-93, 635 nm fluorescence, primary screen (AID 1108).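 Note: E7 fragment applied at 1 µg/mL in TBST for 1 h at 4 C; score combines spot fluorescence with its signal to noise ratio.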 Conditions: fluorescence 635 nm, higher = more signal.
Assay [2] can be described thus: hepatitis C replication reporter changes, two-sided – Huh7 cells, luciferase reporter, HCV replication inhibitor project, primary screen (AID 1109).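 Note: huh7 hepatoma cells harbouring a luciferase neomycin HCV replicon reporter; luciferase luminescence as measure of HCV replicon replication; test concentration not given here.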 Conditions: Huh7 HCV replicon luciferase reporter, 48 h; higher = more signal. (In general: In a reporter assay the amount or activity of a reporter protein is the signal.)
The target of assay [3] is Left-right determination factor 2 (Homo sapiens) (UniProt O00292). Put plainly: small molecules binding LEFTY2 protein – biochemical, small-molecule microarray, 635 nm fluorescence scan, primary screen (AID 1110). Conditions: higher = more signal.
Chain of Left-right determination factor 2 (Homo sapiens) (O00292 whole entry, looked up): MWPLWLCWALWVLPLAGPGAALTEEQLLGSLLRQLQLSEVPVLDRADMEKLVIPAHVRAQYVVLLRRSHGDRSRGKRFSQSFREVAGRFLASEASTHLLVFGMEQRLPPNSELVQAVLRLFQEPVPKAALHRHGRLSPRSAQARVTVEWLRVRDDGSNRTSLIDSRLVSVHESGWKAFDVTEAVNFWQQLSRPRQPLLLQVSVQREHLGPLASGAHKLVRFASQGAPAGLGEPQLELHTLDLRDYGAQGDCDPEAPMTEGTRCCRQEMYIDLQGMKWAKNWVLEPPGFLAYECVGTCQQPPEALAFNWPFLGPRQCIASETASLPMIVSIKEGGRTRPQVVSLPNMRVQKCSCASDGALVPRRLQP
Assay [4] has as its target Calmodulin-1 (Homo sapiens) (UniProt P0DP23). Put plainly: small molecules binding calmodulin-1 with EGTA – biochemical, small-molecule microarray, Cy5-labelled CALM1, profiling panel (AID 1111).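 Note: labelled calmodulin applied in Tris saline Tween buffer holding calcium plus EGTA and DTT.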 The conditions noted are these: Cy5-CALM1 binding fluorescence, higher = more signal.
For assay [5] the target is unchanged. As to the kind of experiment: small molecules binding Ca-loaded calmodulin-1 – biochemical, small-molecule microarray, Cy5-labelled CALM1, plus calcium, artefact control for SMM control-protein annotation, profiling panel (AID 1112).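 Note: score merges spot fluorescence with signal to noise from triplicate slides.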 Conditions: Cy5-CALM1 binding fluorescence, higher = more signal.
Assay [6] is described as follows: probe aWnt5a binding to arrayed compounds – biochemical, biotinylated probe, 635/667 nm fluorescence, primary screen (AID 1113).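 Note: score merges 667 nm fluorescence intensity with signal-to-noise per printed feature.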 Conditions: small-molecule microarray, higher = more signal.
A short description of assay [7]: probe aShh binding to arrayed compounds – biochemical, biotinylated probe, 635/667 nm fluorescence, primary screen (AID 1114).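 Note: probe is biotin-labelled aShh protein from a stem cell growth factor screen; measures binding of labelled protein to compounds printed on the slide; score merges feature fluorescence at 667 nm with signal-to-noise.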 Conditions: small-molecule microarray, higher = more signal.
Assay [8] is described as follows: probe aNog binding to arrayed compounds – biochemical, biotinylated probe, 635/667 nm fluorescence, primary screen (AID 1115).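 Note: probe is biotinylated aNog protein used at 0.15 µg/mL for 1 h at 4 C; z-score combines 667 nm fluorescence of each spot with its signal to noise.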 Conditions: small-molecule microarray, higher = more signal.
Assay [9] addresses Torsin-1A-interacting protein 1 (Homo sapiens) (UniProt Q5JTV8). As to the kind of experiment: compound microarray binding of lysate hLAP1 – cell lysate, small-molecule microarray, COS7 lysate, 635/667 nm fluorescence, primary screen (AID 1116). The conditions noted are these: 635 nm fluorescence, higher = more signal.
In assay [10] the target is Alpha-bungarotoxin (Bungarus multicinctus) (UniProt P60615). Put plainly: compounds binding labelled alpha-BTX control protein – biochemical, small-molecule microarray, Alexa647 label, 635/667 nm fluorescence, artefact control for SMM control protein annotation, profiling panel (AID 1117). Conditions: alpha-BTX-A647 binding fluorescence, higher = more signal.
Chain of Alpha-bungarotoxin (Bungarus multicinctus) (P60615 whole entry, looked up): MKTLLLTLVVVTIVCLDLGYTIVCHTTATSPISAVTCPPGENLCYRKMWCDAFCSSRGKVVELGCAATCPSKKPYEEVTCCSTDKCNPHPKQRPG

Chain of Torsin-1A-interacting protein 1 (Homo sapiens) (Q5JTV8 whole entry, looked up): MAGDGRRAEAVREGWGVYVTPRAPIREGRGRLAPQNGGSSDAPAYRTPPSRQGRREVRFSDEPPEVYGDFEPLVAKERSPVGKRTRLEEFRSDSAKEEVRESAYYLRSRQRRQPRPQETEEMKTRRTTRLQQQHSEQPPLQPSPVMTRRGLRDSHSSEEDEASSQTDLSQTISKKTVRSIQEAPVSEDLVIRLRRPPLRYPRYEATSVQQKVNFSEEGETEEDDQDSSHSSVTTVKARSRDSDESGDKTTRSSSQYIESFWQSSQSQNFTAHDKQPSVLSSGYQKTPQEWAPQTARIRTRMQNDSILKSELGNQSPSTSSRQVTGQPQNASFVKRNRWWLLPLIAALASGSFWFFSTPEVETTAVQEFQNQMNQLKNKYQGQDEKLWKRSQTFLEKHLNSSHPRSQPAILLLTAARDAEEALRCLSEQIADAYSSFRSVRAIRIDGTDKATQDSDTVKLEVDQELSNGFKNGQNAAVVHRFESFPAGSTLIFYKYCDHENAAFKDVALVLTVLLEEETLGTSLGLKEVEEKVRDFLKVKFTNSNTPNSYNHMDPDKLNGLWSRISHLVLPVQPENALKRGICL

For the compound `C=C(CC1([C@@H](NP(=O)(c2ccccc2)c2ccccc2)[C@H]2C[C@@H]2CCCC)CC1)c1ccccc1`, the composite z-score in assay [1] was 1.23; in assay [3], -0.0117; in assay [4] it was 1.19; in [5], 1.15; in assay [6] it was 0.186; in assay [7] it was 0.257. Besides, the composite z-score is 0.0585 in assay [8], 1.17 in [9] and 0.598 in [10]. This compound also came in with a z-score in assay [2] of -0.776.

Turning to `C[N+](C)(C)CCCCNC(=O)[C@@H]1C[C@@H]2C(=O)N[C@@H](Cc3ccccc3)C(=O)N2[C@@H]1c1cccc(OCCO)c1`, the composite z-score in assay [1] is -1.03; in assay [3], 0.633; in assay [4], -0.985; in [5] it was 0.18; in assay [6] it was -0.178; in assay [7], -0.0146. Besides, the composite z-score in [8] was -0.12; in [9] it was 0.0849; in assay [10], -0.671. In [2], the z-score is -0.759.

With `CN1C(=O)C2C=CC(C(O)c3ccco3)N(Nc3ccccc3)C2C1=O` (stereo not given), the composite z-score in assay [1] was 0.282; in [3], 0.232; in assay [4], -0.276; in [5] it was -0.833; in assay [6] it was -0.0192; in assay [7] it was 0.199. The composite z-score in assay [8] is -0.165; in assay [9], 0.272; in assay [10], 0.35. The compound also showed a z-score in assay [2] of 0.0751.

Consider `CCOC(=O)C[C@H]1[C@H](OC(=O)c2ccc(C(=O)c3ccccc3)cc2)[C@@H](NC(=O)c2ccc3ccccc3c2)c2cc(OCCCO)ccc2N1C(=O)Cc1ccc(OC)cc1`, for which the composite z-score in assay [1] was 0.86; in assay [3], -0.0254; in assay [4], 1.14; in assay [5], 0.187; in assay [6] it was -0.0405; in [7] it was -0.0553. The composite z-score in assay [8] is 0.177; in [9] it was 0.669; in assay [10] it was 0.729. In assay [2], the z-score is -0.989.

Consider `[N-]=[N+]=NCc1ccccc1[C@@H]1OC(c2ccc(OCCCO)cc2)=N[C@]1(Cc1ccccc1)C(N)=O`, for which the composite z-score in [1] was 1.45; in assay [3], -0.33; in assay [4] it was 2.2; in assay [5], 1.02; in assay [6], -0.0286; in assay [7], 0.365. Further, the composite z-score in assay [8] is 1.14; in assay [9] it was -0.402; in [10], 2.14. Besides, the z-score in assay [2] was -1.3.

With `O=C1C[C@@](C(=O)NCCN2CCOCC2)(c2ccc([N+](=O)[O-])cc2)[C@@H](c2ccc(CO)cc2I)N1CC12CC3CC(CC(C3)C1)C2`, the composite z-score was 1.45 in assay [1]; 0.462 in assay [3]; 0.76 in [4]; -0.581 in [5]; -0.034 in [6]; -0.0146 in assay [7]. The composite z-score in [8] is -0.388; in assay [9], 1.17; in assay [10], 1.48. In assay [2], this compound registered a z-score of -3.49.

Turning to `O=C1NC(=O)C2C1C=CC(C(O)c1cc(C(F)(F)F)cc(C(F)(F)F)c1)N2Nc1ccccn1` (stereo not given), the composite z-score in assay [1] is -0.2; in assay [3] it was 0.274; in assay [4] it was -0.0336; in [5] it was -0.531; in assay [6], -0.0165; in [7] it was -0.214. For the same compound, the composite z-score stood at 0.566 in [8], 1.88 in [9] and 0.143 in assay [10]. Moreover, the z-score in assay [2] is -0.345.

For `COc1ccc(CCNC(=O)[C@@]2(C)c3ccccc3C(=O)N(C(C)C)[C@H]2c2ccc(CO)cc2)cc1`, the composite z-score in [1] is 0.0331; in [3], 0.364; in assay [4] it was -0.118; in [5], -0.229; in assay [6] it was -0.131; in assay [7], -0.0886. Further, the composite z-score is -0.282 in assay [8], 0.33 in [9] and 0.672 in [10]. The compound further showed a z-score in assay [2] of -1.3.

In the case of `Cc1ccc(S[C@]2(C(=O)NC3CC3)CC(=O)N(Cc3ccccc3)[C@@H]2c2ccc(CO)cc2I)cc1`, the composite z-score was 0.477 in [1]; -1.2 in assay [3]; -0.351 in [4]; -0.149 in [5]; -0.0221 in assay [6]; -0.0794 in assay [7]. In addition, the values for the composite z-score in assay [8], in assay [9] and in [10] were 0.503, -0.0172 and -0.734, respectively. The z-score in assay [2] was -1.9.

On to `COc1ccc(/C=C/C=O)cc1`, for which the composite z-score in assay [1] is -0.15; in [3] it was 0.0844; in assay [4], -1.14; in [5] it was -0.732; in [6] it was -0.228; in [7], -0.253. Also, the values for the composite z-score in [8], in assay [9] and in assay [10] were 0.148, 0.0921 and -0.117, respectively. In assay [2], this compound came in with a z-score of 0.788.

As to `C=C[C@H](C)[C@@H](OC(=O)Nc1ccc(OC)cc1)c1ccc(O)c2ccccc12`, the composite z-score in assay [1] was -0.626; in [3] it was -0.239; in assay [4], -0.582; in assay [5], -0.461; in assay [6], -0.178; in [7], 0.318. Besides, the composite z-score was 0.152 in assay [8], 0.534 in assay [9] and -0.177 in assay [10]. In assay [2], the z-score was -3.43.

As to `O=C(c1ccccc1)N1C(=O)[C@]2(COC(c3ccc(OCCCO)cc3)=N2)Cc2ccccc21`, the composite z-score was 1.04 in [1]; 0.448 in assay [3]; 1.8 in [4]; 0.106 in [5]; -0.0303 in assay [6]; -0.321 in [7]. The composite z-score in [8] was found to be 1.13; in assay [9], 1.84; in assay [10], 2.29. In assay [2], this compound came in with a z-score of -1.14.

In the case of `C=C(COC)C(=O)CC[C@@H](OC(C)=O)c1ccc(CO)o1`, the composite z-score in [1] is -0.363; in assay [3], 0.747; in assay [4] it was -0.401; in [5], -0.515; in [6], -0.0572; in assay [7], -0.123. In addition, the composite z-score in assay [8] is 0.0139; in assay [9], 0.55; in assay [10], -0.0178. This compound also registered a z-score in assay [2] of -0.0928.

As to `COCCOC(=O)N1C(=O)[C@@]2(c3cc(C#CC4(O)CCCCCC4)ccc31)[C@H](c1ccc(OCCO)cc1)N1[C@H](c3ccccc3)[C@H](c3ccccc3)OC(=O)[C@H]1[C@@H]2C(=O)N1CCN(c2ncccn2)CC1`, the composite z-score was 1.43 in [1]; 0.419 in assay [3]; 0.795 in [4]; 0.124 in assay [5]; 0.0044 in [6]; -0.147 in assay [7]. Moreover, the composite z-score turned out to be 0.106 in assay [8], 0.667 in [9] and 1.19 in [10]. Moreover, the z-score in [2] was -1.77.

For the compound `[N-]=[N+]=NCc1ccccc1C[C@]1(C(=O)N2CCCCC2)N=C(c2ccc(OCCCO)cc2)O[C@H]1c1ccccc1N=[N+]=[N-]`, the composite z-score in assay [1] worked out at 1.41; in assay [3] it was 0.0928; in assay [4], 1.43; in assay [5] it was 0.587; in assay [6], 0.171; in assay [7], 0.417. In addition, the composite z-score was 1.03 in assay [8], 1.85 in [9] and 1.45 in [10]. The z-score in assay [2] is -2.92.

As for `O=C(c1ccccc1)N1Cc2ccccc2C[C@@]2(COC(c3ccc(OCCCO)cc3)=N2)C1=O`, the composite z-score was 1.4 in assay [1]; 0.252 in [3]; 1.32 in assay [4]; 0.566 in assay [5]; -0.0512 in [6]; 0.184 in assay [7]. Further, the composite z-score in [8] was -0.486; in [9], 1.31; in assay [10], 1.83. The z-score in [2] was -1.25.
